A number with no mark means an inactive call. Records with an inconclusive call do not appear. Activity calls are given as the source filed them. Unless noted, calls come from the whole dose curve; as a rule, active = well fitted curve in the direction sought with a large enough effect in the repeat runs; inconclusive = weak or mixed curves; inactive = no such curve, though single readings can be large; an effect the other way counts as inactive or inconclusive.

Experiment [1] is described as follows: qHTS assay to identify small molecule antagonists of the estrogen related receptor (ERR) signaling pathway from Tox21 library - cell viability counter screen (AID 1224834). Note: nearly all actives have a fitted effect of over 30% in size. Note: potency is the fitted concentration of half-maximal effect. A digest of the protocol: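 ERR cells, 2,000/well; 6 h settle at 37 C/5% CO2; pin-tool compound transfer in DMSO; 17.5 h at 37 C; CellTiter-Fluor, 30 min; fluorescence intensity.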
On the technique in general: In qHTS, concentration-response curves come from the screen itself.

In experiment [2] the target is Luciferin 4-monooxygenase (Photinus pyralis) (UniProt P08659). Nature of the experiment: qHTS assay to identify small molecule inhibitors of firefly luciferase (AID 1224835). Note: % is set by controls: 0 for no effect and ±100 for the full control effect; nearly all actives have a fitted effect of over 25% in size. A digest of the protocol:
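Quantitative HTS format; KM concentrations of both substrates. Purified P. pyralis FLuc activity quantified from luminescence images.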

Experiment [3] deals with Nuclear receptor subfamily 1 group I member 3 (Homo sapiens) (UniProt Q14994). Nature of the experiment: qHTS assay to identify small molecule agonists of the constitutive androstane receptor (CAR) signaling pathway (AID 1224839). For activation: % is set by controls: 0 for no effect and ±100 for the full control effect. Note: nearly all actives have a fitted effect of over 15% in size. Note: potency is the fitted concentration of half-maximal effect. A digest of the protocol: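 Stable hCAR/CYP2B6-2.2kb HepG2 line in DMEM with 10% FBS; compounds (15 concentrations) and 0.75 uM PK11195 final, 24 h at 37 C/5% CO2, then ONE-Glo luminescence after 30 min.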

Experiment [4] in a line: qHTS assay to identify small molecule antagonists of the estrogen related receptor signaling pathway with the pleiotropic PPARgamma coactivator (PGC) from Tox21 10K library - cell viability counter screen (AID 1224840; active = well fitted cell-killing curve with a large enough effect in the repeat runs, not every such curve was filed as active; note: nearly all actives have a fitted effect of over 40% in size; note: potency is the fitted concentration of half-maximal effect). A digest of the protocol:
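Multiplexed viability counter screen in the PGC/ERR cell line: cells treated with DMSO-dissolved compounds for 17.5 hours at 37 C, then viability measured as CellTiter-Fluor fluorescence.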

A short description of experiment [5]: qHTS assay to identify small molecule antagonists of the estrogen related receptor signaling pathway with the pleiotropic PPARgamma coactivator (PGC) from Tox21 10K library (AID 1224841; call rule not given here; note: % is set by controls: 0 for no effect and ±100 for the full control effect; actives are mostly falling curves and most rising ones were filed inactive; nearly all actives have a fitted effect of over 50% in size). A digest of the protocol: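 Steps: plate 2,000 PGC/ERR cells per well; incubate 6 h at 37 C with 5% CO2; transfer compounds from DMSO stocks by pin tool; incubate 18 h at 37 C; add One-Glo; measure luminescence 30 min later.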

Experiment [6] in a line: qHTS assay to identify small molecule agonists of the estrogen related receptor signaling pathway with the pleiotropic PPARgamma coactivator (PGC) from Tox21 10K library (AID 1224842). Note: % is set by controls: 0 for no effect and ±100 for the full control effect; nearly all actives have a fitted effect of over 15% in size. A digest of the protocol:
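PGC/ERR reporter cells (NTP line) were seeded 2,000 per well, rested 6 h at 37 C/5% CO2, then pin-dosed with compounds in DMSO for 18 h at 37 C; luciferase read by One-Glo luminescence after 30 min at room temperature.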

In experiment [7] the target is Thyrotropin receptor (Homo sapiens) (UniProt P16473). The experiment is described as follows: qHTS assay to identify small molecule agonists of the thyroid stimulating hormone receptor (TSHR) signaling pathway (AID 1224843; calls by dose curve; note: % is set by controls: 0 for no effect and ±100 for the full control effect; nearly all actives have a fitted effect of over 45% in size). A digest of the protocol:
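Compounds are titrated over 15 concentrations, in triplicate, onto TSHR-HEK293 cells seeded at 800/well. Plates sit 30 min at room temperature before cAMP-d2 and anti-cAMP cryptate are added; signal is read after a further hour.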

The nature of experiment [8]: qHTS assay to identify small molecule agonists of the hypoxia (HIF-1) signaling pathway (AID 1224846; active = well fitted activation curve with a large enough effect in the signal ratio in the repeat runs, not every such curve was filed as active; the % refers to the signal ratio; note: % is set by controls: 0 for no effect and ±100 for the full control effect). A digest of the protocol:
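Compounds from the Tox21 10K library, dissolved in DMSO, are tested for induction of a hypoxia response element–controlled beta-lactamase reporter in ME-180 cells. Exposure lasts 17 hrs at 37C after a 5 hr settling period, followed by CCF4-AM FRET substrate.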

Experiment [9] in a line: qHTS assay to identify small molecule agonists of H2AX - cell viability counter screen (AID 1224847; calls by dose curve; note: nearly all actives have a fitted effect of over 30% in size; note: potency is the fitted concentration of half-maximal effect; for activity change, negative = cytotoxicity: top concentration of the series differs between compounds; % is set by controls: 0 for no effect and ±100 for the full control effect). A digest of the protocol: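 Viability of CHO-K1 (wild type) cells after 3 hr compound exposure was measured by CellTiter-Glo luminescence.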
Experiment [10] is described as follows: qHTS assay to identify small molecule agonists of the estrogen related receptor (ERR) signaling pathway from Tox21 library (AID 1224849; calls by dose curve; note: % is set by controls: 0 for no effect and ±100 for the full control effect; nearly all actives have a fitted effect of over 15% in size). The following applies: ERR reporter cell line, ONE-Glo luciferase, 18 h; at 92.4 µM (top of the series) unless noted. A digest of the protocol:
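Cells carrying the ERR reporter were plated and allowed to settle for 6 h, exposed to library compounds for 18 h at 37 C, then lysed with ONE-Glo and luminescence measured.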

The nature of experiment [11]: qHTS RealTime-Glo MT Cell Viability Assay in HepG2 cells - 24 hour (AID 1224867). Note: % is set by controls: 0 for no effect and ±100 for the full control effect; nearly all actives have a fitted effect of over 50% in size. A digest of the protocol:
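Tox21 10K library screened in qHTS format on HepG2 cells carrying RealTime-Glo reagents. Compounds were added after a 5 h preincubation, and the luminescent signal from continuous culture was measured repeatedly during 40 h treatment.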

A short description of experiment [12]: A CellTox Green Cytotoxicity Assay to monitor cytotoxicity in HEK293 cells - 0 hour (AID 1224869). Note: nearly all actives have a fitted effect of over 50% in size. Note: potency is the fitted concentration of half-maximal effect. A digest of the protocol:
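Cells (HEK293, 600/well) and dye reagent are dispensed together. After 5 h at 37 C, 23 nL compound is pinned in. Plates stay at 37 C for 40 h with fluorescence read at 0h, 8h, 16h, 24h, 32h and 40h.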

Experiment [13] can be described thus: qHTS RealTime-Glo MT Cell Viability Assay in HepG2 cells - 40 hour (AID 1224870). Note: % is set by controls: 0 for no effect and ±100 for the full control effect; nearly all actives have a fitted effect of over 50% in size. A digest of the protocol:
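HepG2 cells mixed with RealTime-Glo MT reagents (NanoLuc plus cell-permeant prosubstrate) were seeded at 600 cells/well, incubated 5 h at 37 C/5% CO2, then pinned with compounds in DMSO; nonlytic luminescence tracked viability during 40 h treatment.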

Experiment [14] in a line: qHTS assay to identify small molecule antagonists of the constitutive androstane receptor (CAR) signaling pathway - cell viability counter screen (AID 1224837). Note: potency is the fitted concentration of half-maximal effect; nearly all actives have a fitted effect of over 45% in size. A digest of the protocol:
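Viability was measured with CellTiter-Fluor in a HepG2 line carrying stably transfected hCAR and a CYP2B6-2.2kb construct. Cells were exposed for 23 hr at 37 C to 15 compound concentrations with 50 nM CITCO as agonist.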

Experiment [15] in a line: qHTS assay to identify small molecule agonists of the hypoxia (HIF-1) signaling pathway - cell viability counter screen (AID 1224844; calls by dose curve; note: nearly all actives have a fitted effect of over 50% in size; note: potency is the fitted concentration of half-maximal effect). A digest of the protocol: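 Cytotoxicity was measured in parallel with the HRE-driven beta-lactamase readout: after 17 hrs of compound exposure at 37C, HRE-bla ME-180 cells received CellTiter-Glo and luminescence was recorded 30 min later.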

The nature of experiment [16]: qHTS RealTime-Glo MT Cell Viability Assay in HEK293 cells - 32 hour (AID 1224868). Note: nearly all actives have a fitted effect of over 50% in size. Note: potency is the fitted concentration of half-maximal effect. A digest of the protocol:
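Luminescence generated by NanoLuc from substrate produced by living HEK293 cells served as the viability signal. Each value reflects the reading at its stated time point during continuous 40 h compound exposure at 37 C.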

The nature of experiment [17]: qHTS assay to identify small molecule agonists of the constitutive androstane receptor (CAR) signaling pathway - cell viability counter screen (AID 1224836). Note: nearly all actives have a fitted effect of over 45% in size. Note: potency is the fitted concentration of half-maximal effect. A digest of the protocol:
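Fluorescence from CellTiter-Fluor indicates live cells after 23 h exposure. The human hepatoma line expresses hCAR and a CYP2B6-2.2kb reporter. Incubation medium contains 0.75 uM PK11195 (final).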

In experiment [18] the target is Nuclear receptor subfamily 1 group I member 3 (Homo sapiens) (UniProt Q14994). Nature of the experiment: qHTS assay to identify small molecule antagonists of the constitutive androstane receptor (CAR) signaling pathway (AID 1224838).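 Note: HepG2 cells stably expressing hCAR with CYP2B6 luciferase reporter stimulated by CITCO; nearly all actives have a fitted effect of over 40% in size.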 Note: potency is the fitted concentration of half-maximal effect. A digest of the protocol: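 Antagonist mode used CITCO at a final 50 nM to activate CAR in human hepatoma HepG2 cells carrying stable hCAR and a 2.2 kb CYP2B6 promoter-luciferase construct. Compounds were tested at 15 concentrations over 24 h, with luminescence as the end point.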

Experiment [19] can be described thus: qHTS assay to identify small molecule antagonists of the estrogen related receptor (ERR) signaling pathway from Tox21 library (AID 1224848). A digest of the protocol:
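First, 2,000 ERR cells per well were plated and held 6 h at 37 C/5% CO2. Next, compounds in DMSO were pinned in and left 18 h at 37 C. Finally, ONE-Glo was added and luminescence read after 30 min at room temperature.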

The nature of experiment [20]: qHTS assay to identify small molecule agonists of H2AX (AID 1224845; active = well fitted activation curve with a large enough effect in the signal ratio in the repeat runs, not every such curve was filed as active; the % refers to the signal ratio; note: % is set by controls: 0 for no effect and ±100 for the full control effect). A digest of the protocol: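 Wild-type CHO-K1 cells plated overnight, then exposed 3 hr at 37C to compounds at 15 concentrations (0.76% DMSO). Lysed, then HTRF anti-pH2AX(S139)-cryptate/anti-H2AX-d2 detection after 24 hr at room temperature; emissions 665 and 620 nm.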

Luciferin 4-monooxygenase (Photinus pyralis), sequence (P08659 whole entry, looked up): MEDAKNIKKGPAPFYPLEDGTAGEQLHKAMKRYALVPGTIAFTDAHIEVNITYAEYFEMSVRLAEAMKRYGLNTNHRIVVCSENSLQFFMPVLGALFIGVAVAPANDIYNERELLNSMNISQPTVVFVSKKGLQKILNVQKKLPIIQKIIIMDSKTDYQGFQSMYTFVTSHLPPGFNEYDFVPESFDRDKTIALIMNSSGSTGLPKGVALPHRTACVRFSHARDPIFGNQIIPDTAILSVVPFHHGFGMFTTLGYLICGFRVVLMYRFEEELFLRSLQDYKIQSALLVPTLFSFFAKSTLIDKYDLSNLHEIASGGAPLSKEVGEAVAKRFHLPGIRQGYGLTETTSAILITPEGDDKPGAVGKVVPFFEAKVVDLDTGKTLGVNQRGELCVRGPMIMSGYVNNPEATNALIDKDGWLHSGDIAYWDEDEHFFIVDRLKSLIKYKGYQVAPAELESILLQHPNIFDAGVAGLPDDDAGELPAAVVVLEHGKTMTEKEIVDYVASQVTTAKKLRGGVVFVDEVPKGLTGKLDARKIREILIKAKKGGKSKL
Nuclear receptor subfamily 1 group I member 3 (Homo sapiens), sequence (Q14994 whole entry, looked up): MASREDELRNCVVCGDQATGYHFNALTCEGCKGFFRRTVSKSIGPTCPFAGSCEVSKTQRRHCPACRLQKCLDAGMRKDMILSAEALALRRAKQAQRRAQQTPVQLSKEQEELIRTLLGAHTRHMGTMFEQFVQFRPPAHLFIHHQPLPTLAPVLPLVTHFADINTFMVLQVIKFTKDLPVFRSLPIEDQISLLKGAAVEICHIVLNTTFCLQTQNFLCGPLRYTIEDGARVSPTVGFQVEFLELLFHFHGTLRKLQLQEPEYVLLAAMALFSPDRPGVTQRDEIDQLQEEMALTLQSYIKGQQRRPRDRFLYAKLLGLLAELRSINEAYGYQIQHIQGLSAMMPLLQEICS
Thyrotropin receptor (Homo sapiens), sequence (P16473 whole entry, looked up): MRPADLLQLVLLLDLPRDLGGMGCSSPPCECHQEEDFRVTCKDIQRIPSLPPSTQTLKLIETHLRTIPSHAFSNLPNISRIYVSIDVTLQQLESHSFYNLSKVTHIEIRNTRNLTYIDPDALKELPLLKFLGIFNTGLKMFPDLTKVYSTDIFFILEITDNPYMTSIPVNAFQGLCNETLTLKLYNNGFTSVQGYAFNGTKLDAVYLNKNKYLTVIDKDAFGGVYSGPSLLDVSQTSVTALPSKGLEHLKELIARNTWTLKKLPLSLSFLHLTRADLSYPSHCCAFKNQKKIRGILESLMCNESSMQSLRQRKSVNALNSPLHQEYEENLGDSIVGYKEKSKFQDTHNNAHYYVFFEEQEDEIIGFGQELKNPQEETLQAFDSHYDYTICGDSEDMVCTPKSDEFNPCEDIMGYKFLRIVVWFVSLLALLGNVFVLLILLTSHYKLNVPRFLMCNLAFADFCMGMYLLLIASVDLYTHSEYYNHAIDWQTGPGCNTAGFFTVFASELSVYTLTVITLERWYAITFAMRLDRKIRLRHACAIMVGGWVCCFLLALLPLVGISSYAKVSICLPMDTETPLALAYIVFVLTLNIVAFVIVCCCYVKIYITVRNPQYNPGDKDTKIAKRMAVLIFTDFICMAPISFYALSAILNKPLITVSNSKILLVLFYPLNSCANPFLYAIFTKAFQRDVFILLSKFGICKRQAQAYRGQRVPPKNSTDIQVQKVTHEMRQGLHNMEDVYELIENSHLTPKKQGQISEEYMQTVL

Turning to `Cc1cccc(O)c1N`, in experiment [1], the Potency is 27.6 µM (active). Besides, the Potency entry in experiment [2], in experiment [3], in [4], in experiment [5], in experiment [6] and in [7] was “inactive” throughout. Besides, the Potency result in experiment [9], in [11], in experiment [12] and in [13] was “inactive” each time. In addition, the compound was called inactive in experiment [8]. Besides, the activity change, positive = activation in [10] was -14.7%.

Regarding `CC(CC1c2ccccc2CCc2ccccc21)CN(C)C` (stereo not given), the Potency in experiment [1] is 33.5 µM (active); in experiment [14], 29.8 µM (active); in experiment [15], 10.7 µM (active). Moreover, the Potency result in [2], in experiment [4], in experiment [11], in experiment [16] and in experiment [12] was “inactive” in each case. Further, the result in experiment [8] was inactive.

On to `CC(=O)Nc1cc(S(=O)(=O)O)cc2cc(S(=O)(=O)O)c(N=Nc3ccccc3)c(O)c12`, for which the Potency in experiment [1] is 24.3 µM (active); in experiment [17] it was 30.6 µM (active); in experiment [14] it was 27.3 µM (active); in [4] it was 27.3 µM (active); in experiment [9] it was 50.5 µM (active). Besides, the Potency result in experiment [18], in [3], in experiment [6], in experiment [15], in experiment [11] and in experiment [16] was “inactive” in each case. In experiment [12], the Potency result was “inactive”. In addition, the outcome in [8] was inactive. Also, the activity change, positive = activation in experiment [10] was -5.56%.

On to `CC1(CN2CCC(n3c(=O)[nH]c4ccccc43)CC2)OCc2ccccc2-n2cccc21` (stereo not given), for which the figures for the Potency in experiment [1], in experiment [15] and in experiment [16] were 23.7 µM (active), 23.9 µM (active) and 19 µM (active), respectively. The Potency result in experiment [2], in [18], in experiment [3], in [12] and in experiment [13] was “inactive” throughout.

Take `CCCC(C(=O)OCCN(CC)CC)(c1ccccc1)c1ccccc1`: the Potency in [1] was 29.8 µM (active); in experiment [3], 11.9 µM (active); in experiment [19], 29.8 µM (active); in experiment [16] it was 21.3 µM (active). The Potency result in experiment [2], in experiment [17], in experiment [18], in [6], in [12] and in [13] was “inactive” in each case. Besides, the activity change, positive = activation in experiment [10] was -35.3% [at 42.5 µM].

Regarding `CC1=C(CC=O)C(C)(C)CCC1`, the Potency result in experiment [1], in experiment [2], in experiment [17], in experiment [4], in experiment [15] and in experiment [20] was “inactive” throughout. Also, the Potency result in [11], in experiment [16], in [12] and in experiment [13] was “inactive” each time. Further, the compound was classed as inactive in experiment [8].

With `CN1C[C@H](C(=O)N[C@]2(C)O[C@@]3(O)[C@@H]4CCCN4C(=O)[C@H](Cc4ccccc4)N3C2=O)C[C@@H]2c3cccc4[nH]cc(c34)C[C@H]21`, the Potency in [1] was 26.6 µM (active); in [15], 12 µM (active); in experiment [19], 29.8 µM (active); in [16], 21.3 µM (active). Besides, the Potency entry in experiment [2], in experiment [18], in experiment [3], in experiment [5], in experiment [6] and in [7] was “inactive” each time. In addition, in [12], the Potency result is “inactive”. Also, the activity change, positive = activation in experiment [10] was -52.3% [at 42.5 µM].

Turning to `O=C1C(=O)c2ccccc2C(O)=C1C1CCC(c2ccc(Cl)cc2)CC1` (stereo not given), the Potency entry in experiment [1], in experiment [2], in [4], in [6], in experiment [15] and in experiment [20] was “inactive” throughout. Besides, the Potency entry in [9], in [11], in [16], in experiment [12] and in experiment [13] was “inactive” each time. Also, the compound was classed as inactive in experiment [8]. In addition, the Potency in experiment [19] was 10.6 µM (active). Moreover, the activity change, positive = activation in experiment [10] is 0.683% [at 42.5 µM].

With `Cc1cc(=O)c2c(O)c3c(O)cc(=O)c4c3c3c(cc(O)c1c23)C(C)(C)C=4O`, the Potency in experiment [1] was 1.46 µM (active); in experiment [18], 2.59 µM (active); in [16], 1.17 µM (active); in experiment [12], 3.69 µM (active). Further, the Potency entry in [2] is “inactive”. Besides, the results for the activation in experiment [3], in experiment [7] and in experiment [8] were -14.4% [at 19 µM], 13.3% [at 19 µM] and -2.37% [at 15.8 µM], respectively. Also, the activity change, negative = cytotoxicity in experiment [15] was 15.9% [at 15.8 µM]; in experiment [11] it was -25.2% [at 15.8 µM].

Take `C[C@@H](CN(C)C)CN1c2ccccc2Sc2ccccc21`: the figures for the Potency in experiment [1], in [15] and in experiment [16] were 26.6 µM (active), 19 µM (active) and 21.3 µM (active), respectively. For the same compound, the Potency result in experiment [2], in experiment [18], in [4], in experiment [5], in experiment [6] and in experiment [20] was “inactive” each time. The Potency result in [9] and in experiment [12] was “inactive” throughout. Besides, the result in [8] was inactive. Besides, the activity change, positive = activation in [10] is -18.9% [at 42.5 µM].
